Most compounds without a hit are left out; they make up all but 27% or so of the library.
sEH act – soluble epoxide hydrolase (human) activation | P34913 | purified human sEH enzymatic activity, activator screen | activation, % at 2 µM | 91,000 compounds, 0.04% hits; in the data active = activation above about 37%
CYP2C9 activ – CYP2C9 (human) activation | recombinant CYP2C9, luciferin-H conversion, luminescence; active compounds read high; factor 1 = untreated enzyme, 0 = blocked | activation factor at 5 µM | 96,000 compounds, 1.4% hits;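 active = activation factor of 2 or more for CYP2C9 at a 5 µM dose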
Target sequence (P11712 whole entry, looked up): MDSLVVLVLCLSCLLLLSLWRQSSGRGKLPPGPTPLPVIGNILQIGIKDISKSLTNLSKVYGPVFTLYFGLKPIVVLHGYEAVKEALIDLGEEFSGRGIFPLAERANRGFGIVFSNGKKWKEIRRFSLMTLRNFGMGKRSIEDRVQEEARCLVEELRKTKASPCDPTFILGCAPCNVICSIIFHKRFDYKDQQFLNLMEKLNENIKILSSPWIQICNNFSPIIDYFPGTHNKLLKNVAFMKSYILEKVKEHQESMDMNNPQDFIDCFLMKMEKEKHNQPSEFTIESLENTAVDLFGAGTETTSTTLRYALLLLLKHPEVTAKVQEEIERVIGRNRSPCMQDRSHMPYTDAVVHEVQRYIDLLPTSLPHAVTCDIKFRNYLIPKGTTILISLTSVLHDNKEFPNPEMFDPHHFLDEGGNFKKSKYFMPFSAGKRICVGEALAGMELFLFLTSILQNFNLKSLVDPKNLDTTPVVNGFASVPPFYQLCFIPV
sEH inh – blocks human soluble epoxide hydrolase activity. P34913. AID 707. recombinant human sEH enzymatic activity assay. inhibition, % at 2 µM. 91,000 compounds, 0.34% hits; in the data active = inhibition above about 80%
CYP2C19 act – activators of human cytochrome P450 2C19 | P33261 | recombinant CYP2C19, luciferin-H EGE luminescence; active compounds read high; 0 = fully inhibited enzyme, 1 = untreated enzyme | activation factor at 5 µM | 96,000 tested, under 10 active;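 active = activation factor of at least 2 at 5 µM in the primary screen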
CYP2C19 inh – inhibitors of human CYP2C19; CYP2C19 Supersomes, luciferin-H EGE luminescence, 30 min; P33261; inhibition, % at 5 µM; 96,000 compounds, 21% hits;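 active = CYP2C19 inhibition above a set limit at 5 µM in the primary screen, cut at about 50% in these data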
CYP2C9 inh – human CYP2C9 inhibition. inhibition, % at 5 µM. CYP2C9 Supersomes, luciferin-H conversion, luminescence. 96,000 compounds, 20% hits. P11712;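 active = blocking of liver enzyme CYP2C9 beyond about 50% at 5 µM, limit read from the data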
Each line names hits and unclear results; the compound was inactive in the other large screens.

CC(=O)c1nn(-c2cccc(Br)c2)cc1C(=O)c1ccc(Br)cc1	CYP2C9 activ 2.4
Cn1c(O)c(C(C#N)=C2N=c3ccccc3=N2)c2ccccc21	none
Cc1ccc(N=C2NC(=O)CS2)c(C)c1	none
CCn1c(SCC(=O)Nc2sc3c(c2C#N)CCCC3)nnc1-c1ccco1	CYP2C9 inh 55
Cc1cc(C)cc(NC(=O)CN(C)S(=O)(=O)c2cccc3nsnc23)c1	CYP2C9 inh 54
Cc1cccc(C(=O)N/N=C/c2ccc(OC3CSC3)cc2)c1	none
O=C(CSc1nnnn1-c1ccc(F)cc1)Nc1ccc(N2CCOCC2)c(Cl)c1	none
CS(=O)(=O)N1CCN(C(=O)C2c3ccccc3Oc3ccccc32)CC1	CYP2C19 inh 97, CYP2C9 inh 50
Cn1c(SCc2ccc(Cl)cc2)nc(C(F)(F)F)cc1=O	none
Cc1ccc(OCC(=O)NCc2ccco2)cc1C	CYP2C19 inh 80.3
CCCc1cc(=O)[nH]c(/N=C(\N)Nc2ccccc2)n1	none
COc1cc(OC)cc(C(=O)N2CCN(Cc3ccccc3C(F)(F)F)CC2)c1	CYP2C19 inh 77.7
COC(=O)c1cc(Cl)c(NS(=O)(=O)c2ccccc2)cc1OC	CYP2C19 inh 92, CYP2C9 inh 92 (no result: sEH act, sEH inh)
COc1ccccc1NC(=O)Nc1ncccc1C	none
CC1(C)CC(=O)N(CC(=O)NCc2ccc(F)cc2)c2ccccc2S1(=O)=O	CYP2C19 inh 61.9 (no result: sEH act, sEH inh)
O=S(=O)(Nc1cccc2ncccc12)c1cccs1	CYP2C9 activ 2.9 (no result: sEH act, sEH inh)
FC(F)(F)c1cc(-c2ccco2)nc(N2CCN(c3ccccc3)CC2)n1	none
Clc1ccc2c(c1)CNc1c(ncnc1N1CCOCC1)O2	CYP2C19 inh 99, CYP2C9 inh 56 (no result: sEH act, sEH inh)
COc1cc(NC(=O)CN(c2ccc(C)cc2)S(=O)(=O)c2c(C)n[nH]c2C)cc(OC)c1	CYP2C19 inh 81.7, CYP2C9 inh 83.5
CC1CC(=O)NN=C1c1ccc(N(C)C)c([N+](=O)[O-])c1 (stereo unspecified)	none
COc1ccccc1CNC(=O)c1ccccc1OC	CYP2C9 activ 3.8, CYP2C19 inh 77
C#CCOC(=O)c1ccccc1C(=O)O	none (no result: CYP2C9 activ, CYP2C19 act, CYP2C19 inh, CYP2C9 inh)
CC(=O)OCC(=O)NCc1ccc2c(c1)OCO2	none
CC1(C)NC(=O)N(c2ccccc2Cl)C1(C)NO (stereo unspecified)	none (no result: sEH act, sEH inh)
CC(O)(C#CCN1CCOCC1)c1ccccc1 (stereo unspecified)	none
CCCn1c(-c2ccc(F)cc2)cnc1SCC(=O)O	none
COc1ccc(/C=C\C(=O)CC(O)(c2ccccc2)C(F)(F)F)cc1 (stereo unspecified)	none
N#CC1=C2SCN(c3ccccc3)CN2C(=O)CC1c1c(Cl)cccc1Cl (stereo unspecified)	CYP2C9 inh 87.7
Cc1cc2nncn2c(Cc2ccccc2)n1	none (no result: sEH act, sEH inh)
COCCCNc1nc2ccccc2nc1NS(=O)(=O)c1cccs1	CYP2C9 inh 94.0
CCOC(=O)c1oc2cc(C)cc(O)c2c(=O)c1-c1csc(C)n1	none
CCOC(=O)c1sc(NC(=O)Nc2ccc(Cl)cc2)cc1C	sEH inh 91.8
CCn1nnnc1-c1ccc(OC)c(S(=O)(=O)N2CCCCC2)c1	none
CN(CC(=O)Nc1ccc(Cl)cc1)CC(=O)Nc1cc(Cl)ccc1C#N	CYP2C19 inh 62.9 (no result: sEH act, sEH inh)
C=CCn1c(N)cc(=O)nc1SCC(=O)N1CCN(c2ccc(F)cc2)CC1	none
Cc1ccc(-n2c3c(c(=O)[nH]c2=O)C(C(F)(F)F)(C(F)(F)F)NC(=O)N3)cc1	none
C1CCN(c2c3c(nc4nnnn24)CCCC3)CC1	none
O=C(Nc1ccc(-n2nncc2-c2ccco2)cc1)c1cccc(F)c1	CYP2C19 inh 96, CYP2C9 inh 72
CCOC(=O)C1CCN(S(=O)(=O)c2ccc3c4c(cccc24)C(=O)N3)CC1	none
COc1ccc(CNc2n[nH]c(NCc3ccc(OC)c(OC)c3)n2)cc1OC	none
CC(C)OC(=O)c1c(NC(=O)CCn2nnc3ccccc32)sc2c1CCCC2	CYP2C19 inh 56.7, CYP2C9 inh 82.3 (no result: sEH act, sEH inh)
COCCCNC(=O)Cn1nc(-c2ccccc2OC)ccc1=O	none
Cc1nn(C)c(Oc2ccccc2)c1CCNS(=O)(=O)c1ccc(Cl)cc1	CYP2C19 inh 97, CYP2C9 inh 80 (no result: sEH act, sEH inh)
Cc1cc(C)n2nc3nc4c(cc3c2n1)CCCC4	none

Source: PubChem
